For four compounds, outcome and AC50 results are on record in PubChem BioAssay (EPA / NIEHS).

More than one record can exist for a structure, and the calls need not agree. Active and inactive are the calls of the source. The calls were made as follows: active = hit-call score of the fitted dose curve at least 0.9, where 1 is the maximum; inactive = score below 0.9.

Assay [1] is described as follows: APR_HepG2_CellCycleArrest_24hr: Apredica 24-hour HepG2 Assay for Cell Cycle Arrest (AID 2282905).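 Also: cell cycle arrest scored as ratio of 2N to 4N nuclear DNA content.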 Conditions: imaging, actives raise or lower the signal. The essentials:
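Cell cycle arrest is scored from nuclear DNA content measured by high-content imaging of Hoechst 33342-stained HepG2 cells following 24-hour treatment at ten concentrations up to 200 uM, with DMSO as baseline.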

Assay [2] is described as follows: APR_HepG2_NuclearSize_24hr: Apredica 24-hour HepG2 Assay for Nuclear Size (AID 2282907). Conditions: high-content imaging, actives raise or lower the signal. The essentials:
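Compounds in DMSO (final 0.5%) were added to human HepG2 hepatoma cells at ten concentrations up to 200 uM for 24 hr. Fixed nuclei were stained with Hoechst 33342, and nuclear diameter was quantified from automated images.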

Assay [3] is described as follows: APR_HepG2_CellLoss_24hr: Apredica 24-hour HepG2 Assay for Cell Loss (AID 2282908).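 As to AC50: fit in both directions so a hit may be cell loss or gain.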 The following applies: high-content imaging. The gist of the method: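 Cell number is quantified by fluorescence imaging of Hoechst 33342-stained nuclei following dosing at 0.39–200 uM in 0.5% DMSO. Curves are fitted in both directions from the DMSO baseline.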
Assay [4] can be described thus: APR_HepG2_MicrotubuleCSK_24hr: Apredica 24-hour HepG2 Assay for Microtubule CSK Stabilty (AID 2282909). Conditions: HepG2 microtubule cytoskeleton imaging, actives raise or lower the signal. The essentials:
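Steps: dose HepG2 for 24 h (0.39–200 uM, 0.5% DMSO); fix 30 min in 3.7% formaldehyde at room temperature; permeabilize; stain alpha-tubulin 60 min; image microtubule cytoskeleton at 20x. Signal change fitted in both directions relative to DMSO.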

The nature of assay [5]: APR_HepG2_MitoticArrest_24hr: Apredica 24-hour HepG2 Assay for Mitotic Arrest (AID 2282910). Conditions: high-content imaging, actives raise or lower the signal. The gist of the method: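 Compounds are dosed onto HepG2 cells across ten concentrations up to 200 uM for 24 hr. Cells are then fixed in 3.7% formaldehyde, permeabilised, and labelled for phospho-histone H3 and nuclei; images are scored by cell cycle analysis and fitted bidirectionally relative to DMSO.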

Assay [6] can be described thus: APR_HepG2_MitoMembPot_24hr: Apredica 24-hour HepG2 Assay for Mitochondrial Membrane Potential (AID 2282911). The following applies: imaging, actives raise or lower the signal. The essentials:
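Human hepatoma HepG2 cultures received ten compound concentrations up to 200 uM for 24 hr. Membrane-potential dye signal, captured by automated fluorescence microscopy, was scored for gain or loss against DMSO controls.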

Assay [7] can be described thus: APR_HepG2_MitoMass_24hr: Apredica 24-hour HepG2 Assay for Mitochondrial Mass (AID 2282912). The following applies: high-content imaging, actives raise or lower the signal. The essentials:
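The liver line HepG2 was dosed in duplicate across a 0.39–200 uM series, with final DMSO held at 0.5% v/v, and harvested at 24 hr. High-content imaging measured mitochondrial dye staining.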

The nature of assay [8]: APR_HepG2_p53Act_24hr: Apredica 24-hour HepG2 Assay for p53 Activation (AID 2282913).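 Also: p53 protein immunofluorescence averaged per cell in HepG2 with Hoechst nuclei.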 The following applies: high-content imaging, actives raise or lower the signal. The essentials:
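Automated fluorescence imaging quantifies p53 immunostaining in HepG2 cells after a 24 hr exposure (0.39–200 uM, duplicate, 0.5% DMSO). Nuclei are located by Hoechst 33342 staining.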

Assay [9] is described as follows: APR_HepG2_CellCycleArrest_72hr: Apredica 72-hour HepG2 Assay for Cell Cycle Arrest (AID 2282914). The following applies: high-content imaging, actives raise or lower the signal. The essentials:
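Cell cycle arrest in HepG2 was scored from nuclear DNA content after 72 hr compound treatment (0.39–200 uM). Activity, either gain or loss, was fitted against the DMSO baseline.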

Assay [10] in a line: APR_HepG2_CellLoss_72hr: Apredica 72-hour HepG2 Assay for Cell Loss (AID 2282915). The following applies: high-content imaging. The essentials:
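Cell number comes from Hoechst 33342-labelled nuclei, imaged at 20x after 3.7% formaldehyde fixation. Dosing was 0.39–200 uM, ten concentrations in duplicate, 0.5% DMSO final, for 72 h. Bidirectional fit relative to DMSO baseline.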

A short description of assay [11]: APR_HepG2_P-H2AX_72hr: Apredica 72-hour HepG2 Assay for H2AX Phosphorylation (AID 2282916).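 Also: phospho-histone H2A.x immunostain intensity per cell marking DNA damage.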 Conditions: imaging, actives raise or lower the signal. The essentials:
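Following 72 hr treatment with 0.39–200 uM compound, HepG2 cells were formaldehyde-fixed, permeabilized and stained for phospho-H2A.x; signal was measured by high-content imaging and fitted bidirectionally against DMSO controls.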

Assay [12] is described as follows: APR_HepG2_MitoticArrest_72hr: Apredica 72-hour HepG2 Assay for Mitotic Arrest (AID 2282918). Conditions: high-content imaging, actives raise or lower the signal. The gist of the method:
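Mitotic arrest in HepG2 is scored from phospho-histone H3 staining after 72 hr dosing across 0.39–200 uM, with DMSO at 0.5% v/v. Nuclei are identified by Hoechst 33342 and fluorescence intensity is quantified per cell.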

The nature of assay [13]: APR_HepG2_MicrotubuleCSK_72hr: Apredica 72-hour HepG2 Assay for Microtubule CSK Stabilty (AID 2282919). Conditions: HepG2 microtubule cytoskeleton, high-content imaging, actives raise or lower the signal. The gist of the method: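 Read-out is tubulin fluorescence intensity from high-content imaging of HepG2 cells, with nuclei identified by Hoechst 33342. Treatment lasts 72 h at 0.39–200 uM, and curves are fitted bidirectionally against the DMSO negative control.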

Assay [14] in a line: APR_HepG2_P-H2AX_24hr: Apredica 24-hour HepG2 Assay for H2AX Phosphorylation (AID 2282920). The following applies: high-content imaging, actives raise or lower the signal. The essentials:
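Signal comes from a FITC-labeled secondary detecting phospho-histone H2A.x in fixed HepG2 cells, quantified by automated imaging at 20x. Dosing ran 24 hr across 0.39–200 uM with 0.5% v/v DMSO.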

A short description of assay [15]: APR_HepG2_StressKinase_72hr: Apredica 72-hour HepG2 Assay for Stress Kinase (AID 2282921). The following applies: HepG2 stress kinase (phospho-c-Jun) imaging, actives raise or lower the signal. The gist of the method: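 Fluorescence intensity of Cy3-tagged anti-phospho-c-Jun antibody, quantified per cell from Hoechst-defined nuclei across six images per well, served as the read-out following 72 h exposure (0.39–200 uM, 0.5% v/v DMSO).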

A short description of assay [16]: APR_HepG2_StressKinase_24hr: Apredica 24-hour HepG2 Assay for Stress Kinase (AID 2282922). The following applies: HepG2 stress kinase (phospho-c-Jun) imaging, actives raise or lower the signal. The essentials: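 HepG2, 24 hr dosing, 0.39–200 uM in duplicate, 0.5% DMSO; formaldehyde fix (3.7%), 0.5% Triton X-100; anti-phospho-c-Jun + Cy3 secondary, Hoechst counterstain; ArrayScan imaging; bidirectional curve fit vs DMSO baseline.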

Assay [17] in a line: APR_HepG2_NuclearSize_72hr: Apredica 72-hour HepG2 Assay for Nuclear Size (AID 2282925). The following applies: high-content imaging, actives raise or lower the signal. The essentials:
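HepG2; cpd 0.39–200 uM, 10 conc, duplicate; 72 h; DMSO 0.5% v/v; fix 3.7% formaldehyde 30 min RT; Triton permeabilization; Hoechst 2 ug/mL; HCS imaging 20x; nuclear diameter; gain/loss fit vs DMSO.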

The nature of assay [18]: ATG_CRE_CIS: Attagene CIS-FACTORIAL HepG2 Assay for human cAMP Responsive Element (CRE) binding protein 3 (AID 2282926). The following applies: HepG2 CRE cis-reporter, Attagene multiplexed mRNA; actives raise or lower the signal. The gist of the method: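 We dosed HepG2 cells bearing multiple cis-promoter reporter units for 24 h and measured reporter mRNA by RT-PCR with capillary electrophoresis detection. Bidirectional concentration-response fitting used DMSO as negative control.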

Assay [19] has as its target CCAAT/enhancer-binding protein beta (Homo sapiens) (UniProt P17676). Kind of assay: ATG_C_EBP_CIS: Attagene CIS-FACTORIAL HepG2 Assay for human CCAAT/Enhancer Binding Protein (C/EBP) beta (AID 2282927). Conditions: HepG2 Attagene cis-factorial transcription factor reporter; actives raise or lower the signal. The essentials: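 Changes in reporter mRNA, rather than exogenous chimeric receptor activity, reflect native C/EBP signalling in transfected HepG2 cells dosed for 24 h; transcripts are detected by RT-PCR and capillary electrophoresis.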

Sequence of CCAAT/enhancer-binding protein beta (Homo sapiens) (P17676 whole entry, looked up): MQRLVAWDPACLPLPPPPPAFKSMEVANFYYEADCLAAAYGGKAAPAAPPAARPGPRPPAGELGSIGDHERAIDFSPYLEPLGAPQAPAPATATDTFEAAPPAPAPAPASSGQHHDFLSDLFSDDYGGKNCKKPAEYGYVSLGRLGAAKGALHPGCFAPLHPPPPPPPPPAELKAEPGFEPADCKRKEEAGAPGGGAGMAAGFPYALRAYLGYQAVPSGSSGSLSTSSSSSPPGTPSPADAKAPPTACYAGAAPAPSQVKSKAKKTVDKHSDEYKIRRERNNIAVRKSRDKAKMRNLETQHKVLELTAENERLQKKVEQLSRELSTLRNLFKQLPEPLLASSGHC

As to `Cc1ccccc1N`, the result in assay [1], in assay [2], in [3], in [4], in assay [5] and in assay [6] was inactive. Further, the compound was called inactive in assay [7], in [8], in assay [9], in assay [10], in assay [11] and in assay [12]. Also, the compound was called inactive in assay [13], in assay [14], in assay [15], in assay [16], in assay [17] and in assay [18]. Further, the result in assay [19] was inactive.
Regarding `O=C(O)C(Cl)(Cl)Cl`, the compound was called inactive in assay [1], in [2], in [3], in [4], in [5] and in [6]. In addition, the compound was classed as inactive in assay [7], in assay [8], in assay [9], in assay [10], in assay [11] and in assay [12]. The call in assay [13], in assay [14], in [15], in assay [16], in assay [17] and in assay [18] was inactive. Moreover, the outcome in assay [19] was inactive. Moreover, the AC50 is 100 µM (active) in assay [3]; 101 µM (active) in assay [6]; 161 µM (active) in [7]; 165 µM (active) in assay [8]; 171 µM (active) in assay [9]; 110 µM (active) in [10]. Moreover, the AC50 is 114 µM (active) in assay [12] and 106 µM (active) in [14].
Regarding `C=C(C)C(=O)[O][Sn]([CH2]CCC)([CH2]CCC)[CH2]CCC`, the outcome in assay [1], in assay [2], in [4], in assay [6], in assay [13] and in assay [15] was inactive. In addition, the compound was classed as inactive in [16], in [18] and in [19]. Moreover, the half-maximal activity concentration (AC50) in assay [3] is 0.773 µM (active); in [5] it was 0.248 µM (active); in [7], 0.226 µM (active); in assay [8] it was 0.294 µM (active); in assay [9], 0.188 µM (active); in [10], 0.228 µM (active). The AC50 in [11] is 0.0519 µM (active); in assay [12], 0.0391 µM (active); in [14], 0.159 µM (active); in [17] it was 0.0558 µM (active).
On to `CC(=O)[O][Hg][c]1ccccc1`, for which the compound was called inactive in assay [1], in [6], in assay [7], in assay [8] and in assay [17]. Besides, the AC50 in [2] is 66.6 µM (active); in assay [3] it was 5.21 µM (active); in assay [4] it was 5.17 µM (active); in [5] it was 3.06 µM (active); in [9], 28.7 µM (active); in assay [10] it was 3.19 µM (active). Besides, the AC50 in assay [11] was 3.55 µM (active); in assay [12] it was 1.83 µM (active); in [13], 2.44 µM (active); in assay [14], 1.74 µM (active); in assay [15] it was 7.33 µM (active); in assay [16] it was 88.1 µM (active). The AC50 is 2.79 µM (active) in assay [18] and 1.64 µM (active) in assay [19].
